Screens (PubChem BioAssay)
The sample as a whole holds a higher share of hits than the screen did.
HTT ATP protect: cytoprotection in Huntington HTT-Q103 PC12 cell model | PC12 HTT-Q103 induced, cytoprotection, ATP luminescence, 40 h | Potency, µM (titrated, usually from 56.4 µM), for the others: cytoprotection (ATP increase), usual class: activators | 0.14% of 230,000 active | AID 1471; also: % of control where 0% means no effect; nearly all actives have a fitted effect of over 45% in size
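Cells were plated at 1500 per well in phenol red-free DMEM with 5% equine and 5% calf serum. Tebufenozide (100 nM final) and compounds were added, then ATPlite reagent, and luminescence was read.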
PINK1 modulator: modulators of PINK1 expression; PINK1 immunofluorescence, high-content cytometry, 24 h; Potency, µM (series often up to 76.6 µM), without a hit: at the top dose activation (PINK1 increase), actives largely listed as activators; 0.2% of 410,000 active; active = well fitted activation curve with a large enough effect; inconclusive = small, poorly fitted or top-dose-only effect; cell line not stated here; also: % of control where 0% means no effect; nearly all actives have a fitted effect of over 65% in size
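Compound titrations (5 concentrations, 24 h) on a stable cell line; DMSO and CCCP controls. Endpoint: fixed-cell PINK1 immunofluorescence with mitochondrial, cell and nuclear markers, scanned by microplate cytometer.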
HTT aggregate: mutant huntingtin aggregation inhibition. 1.1% of 220,000 active. PC12 HttQ103-GFP aggregates, Acumen cytometry, 40 h. AID 1688. Potency, µM (highest dose often 46.1 µM), for the others: top-dose activity change, negative = inhibition, most hits filed as inhibitors; also: % is scaled to controls: 0 for no effect and ±100 for the full control effect; nearly all actives have a fitted effect of over 60% in size
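Read-out: GFP aggregate count by laser scanning cytometer (488 nm excitation, 500-530 nm emission, 1–25 µm objects >6 SD above background). Cells: PC12, inducible HTTex1-Q103-GFP, 100 nM tebufenozide; compounds titrated.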
PTAP TSG101 blk: blocks PTAP/TSG101 interaction to inhibit HIV-1 budding | Potency, µM (top dose mostly 115 µM), without a hit: at the top dose activity change, negative = inhibition, most hits filed as inhibitors | 340,000 tested, under 10 active | Fluorescence polarization, FITC-PTAP peptide / Tsg101 binding | AID 493005; active = well fitted inhibition curve with a large enough effect in the main read-out, with a control signal flat, not every such curve was filed as active; inconclusive = small, poorly fitted or top-dose-only effect, or effect the other way, or a change in a side signal; inactive = no such curve, though single readings can be large or run the other way; also: % of control where 0% means no effect
Target sequence (Q99816 whole entry, looked up): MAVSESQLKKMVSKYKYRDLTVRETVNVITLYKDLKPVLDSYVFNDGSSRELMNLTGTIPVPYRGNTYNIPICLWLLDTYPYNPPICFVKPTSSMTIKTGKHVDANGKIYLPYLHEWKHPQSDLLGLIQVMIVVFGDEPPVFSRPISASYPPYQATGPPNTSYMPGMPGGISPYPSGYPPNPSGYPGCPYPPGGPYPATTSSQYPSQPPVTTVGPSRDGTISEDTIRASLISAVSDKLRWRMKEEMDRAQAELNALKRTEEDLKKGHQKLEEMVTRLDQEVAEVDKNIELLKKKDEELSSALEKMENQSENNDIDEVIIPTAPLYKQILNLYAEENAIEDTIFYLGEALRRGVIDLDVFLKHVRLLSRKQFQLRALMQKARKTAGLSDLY
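Fluorescence polarization binding of Tsg101 binding domain (10 uM final) to FITC-labeled PTAP peptide (50 nM final) in HEPES pH 7.5 buffer with NaCl, Tween 20, EDTA, TCEP. Compounds added before peptide; binding 20 min at RT.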
Epigenetic derep: derepresses silenced GFP reporter in murine cells; murine LDR cells, GFP reporter derepression, 30 h; Potency, µM (titrated, usually from 53.9 µM), without a hit: at the highest dose GFP activation, most hits filed as activators; 0.2% of 280,000 active; AID 1865; also: % of control where 0% means no effect; nearly all actives have a fitted effect of over 60% in size
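Reporter derepression read as number of fluorescent GFP-positive objects, 20-120 um in size, counted by laser-scanning cytometer. Mouse LDR line with an epigenetically silenced CMV-GFP locus; compound incubation 30 h, 37 C.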
Apoferritin bind: binds horse apoferritin like a general anesthetic; apoferritin/1-aminoanthracene competitive binding, fluorescence; 0.074% of 350,000 active; AID 485281; Potency, µM (top dose mostly 77.5 µM), for inactives: at the top dose activity change, negative = displacement, actives largely listed as inhibitors; P02791; also: % is scaled to controls: 0 for no effect and ±100 for the full control effect; nearly all actives have a fitted effect of over 20% in size
Target sequence (P02791 2-175 limits assumed): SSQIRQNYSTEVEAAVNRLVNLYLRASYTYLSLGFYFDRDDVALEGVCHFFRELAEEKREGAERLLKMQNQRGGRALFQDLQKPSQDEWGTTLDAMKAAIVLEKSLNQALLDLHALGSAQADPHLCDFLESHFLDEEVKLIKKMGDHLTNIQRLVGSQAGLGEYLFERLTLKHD
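Horse-spleen apoferritin (10 uM) in 50% saturated 1-aminoanthracene in PBS was incubated 10 min at room temperature with compound. Fluorescence (ex 380, em 535 nm) was normalized to free and bound 1-AMA, with concentration-response fitted by a four-parameter Hill equation.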
An asterisk follows results filed as active; ! = not active in a repeat; [ ] = dose if it differs, or a comment. Unless noted, calls follow the shape of the dose curve; as a rule, active = well fitted curve in the direction sought with a large enough effect; inconclusive = small, poorly fitted or top-dose-only effect, or another doubt; inactive = no such curve, though single readings can be large; an effect the other way counts as inactive or inconclusive. Potency is read from the fitted curve at half-maximal effect.

For CCc1c(C)nc2ncnn2c1N1CCC(C(=O)Nc2ccccc2)CC1 the results were HTT ATP protect -8%, PINK1 modulator 13µM*, HTT aggregate -32%, PTAP TSG101 blk -9%, Epigenetic derep 0% and Apoferritin bind -12%.
COC(=O)c1ccccc1-c1ccc(/C=N/NC(=O)c2cc3ccccc3o2)o1 was read as HTT ATP protect -6%[10 µM], PINK1 modulator 2%, HTT aggregate -14%, PTAP TSG101 blk 0%, Epigenetic derep -1% and Apoferritin bind 127%.
For CC(=O)N1CCN(c2nc(-c3ccco3)c3c(c2C#N)CC(C)(C)SC3)CC1 the results were HTT ATP protect -52%, PINK1 modulator -2%, HTT aggregate 13µM*, PTAP TSG101 blk -4%, Epigenetic derep 1% and Apoferritin bind -4%.
CCCC[n+]1c2ccccc2cc2ccccc21 was read as PINK1 modulator -1%, PTAP TSG101 blk -7% and Apoferritin bind 226%.
Screening O=[N+]([O-])c1ccc(-c2c(O)c3ccccc3c3nc4ccccc4nc23)cc1 returned HTT ATP protect -18%, PINK1 modulator -1%, HTT aggregate 7.1µM*, PTAP TSG101 blk -10%, Epigenetic derep 1% and Apoferritin bind -4%.
`Cc1ccc(C(=O)c2c(C)oc3c2C(=O)C(=O)c2ccccc2-3)cc1` gave HTT ATP protect -111%, PINK1 modulator -3%, HTT aggregate inconclusive, PTAP TSG101 blk -3%, Epigenetic derep -1% and Apoferritin bind inconclusive.
CN(C)c1ccc(-n2cccc2/C=C/[N+](=O)[O-])cc1 was read as HTT ATP protect -87%, PINK1 modulator -4%, HTT aggregate 25µM*, PTAP TSG101 blk -1%, Epigenetic derep 3% and Apoferritin bind inconclusive.
`O=C(Nc1nc2c(F)cccc2s1)c1ccc(S(=O)(=O)N2CCCc3ccccc32)cc1` gave PINK1 modulator 12%, Epigenetic derep 4% and Apoferritin bind -1%.
For CC(=O)Nc1ccc(NC(=O)COC(=O)c2c3c(nc4ccccc24)CCN(Cc2ccccc2)C3)cc1 the results were HTT ATP protect 6%[10 µM], PINK1 modulator -1%, HTT aggregate 4µM*, PTAP TSG101 blk 0%, Epigenetic derep -1% and Apoferritin bind -10%.
CCN(CC)c1ccc(/C=N/N2CC(=O)NC2=S)cc1 was read as PINK1 modulator 40µM* and PTAP TSG101 blk 3%.
`O=C(Nc1ccc(SC(F)F)cc1)c1cccc2nc3ccccc3nc12` gave HTT ATP protect -36%, PINK1 modulator 9%, HTT aggregate inconclusive, PTAP TSG101 blk -5%, Epigenetic derep 7.1µM* and Apoferritin bind -10%.
Screening COc1ccc(-n2c(-c3ccc(Br)cc3)c[n+]3c2CCCCC3)cc1 returned HTT ATP protect 13%[10 µM], PINK1 modulator 3%, HTT aggregate 2.2µM*, PTAP TSG101 blk -1%, Epigenetic derep 3% and Apoferritin bind -10%.
For COc1ccc(N=Cc2sc3ccccc3c2Cl)cc1 the results were HTT ATP protect -10%, PINK1 modulator 0%[38.3 µM], HTT aggregate -3%, PTAP TSG101 blk 0%, Epigenetic derep 1% and Apoferritin bind inconclusive.
`O=C(CSc1c2c(nc3cc(Cl)ccc13)CCCC2)NCc1ccco1` gave HTT ATP protect 13µM*, PINK1 modulator -1%, PTAP TSG101 blk -1%, Epigenetic derep 12% and Apoferritin bind inconclusive.
Cc1cccnc1CN1CCN(C(=O)c2cc(COc3ccc4ncccc4c3)on2)CC1 was read as HTT ATP protect -66%, PINK1 modulator 1%, HTT aggregate 6.3µM*, PTAP TSG101 blk 0%, Epigenetic derep 1% and Apoferritin bind -12%.
For COCc1c(C(=O)NCC2CCCN(C)C2)cnn1-c1ncc2c(n1)-c1ccccc1CCC2 (centres undefined) the results were PINK1 modulator 0%.
`CCN(CC)c1ccc2cc(S(=O)(=O)c3ccc(Cl)cc3)c(=O)oc2c1` gave PINK1 modulator 0%, HTT aggregate 27%, PTAP TSG101 blk inconclusive, Epigenetic derep inconclusive and Apoferritin bind 6%.
For O=C(O)c1ccccc1-c1c2ccc(=O)cc-2oc2cc(O)ccc12 the results were HTT ATP protect -125%, HTT aggregate 0.032µM*, Epigenetic derep 2% and Apoferritin bind 726%.
`COc1cccc(CNC(=O)c2c(OC)cc(=O)n3c2CCN(C(=O)c2ccc(C)cc2C)CC3)c1` gave PINK1 modulator -1%.
CC(NC(=O)Cn1c(=O)[nH]c2ccsc2c1=O)C12CC3CC(CC(C3)C1)C2 (centres undefined) was read as HTT ATP protect 12%, PINK1 modulator 1%, HTT aggregate 11%, PTAP TSG101 blk -5%, Epigenetic derep 3% and Apoferritin bind 14µM*.
O=C(CN1CCOCC1)Nc1cccc(Br)c1 was read as HTT ATP protect 10%, PINK1 modulator 13%[38.3 µM], HTT aggregate 3.2µM*, PTAP TSG101 blk -3%, Epigenetic derep -1% and Apoferritin bind 6%.
Cc1nc2sccn2c1CN1CCOc2ccc(CN3C[C@@H](C)O[C@@H](C)C3)cc2C1 was read as PINK1 modulator 0%.
O=C(O)c1cccc(-n2cccc2C=C2C(=O)c3ccccc3C2=O)c1 was read as HTT ATP protect -15%, PINK1 modulator -1%, HTT aggregate 7%, PTAP TSG101 blk 0%, Epigenetic derep 4% and Apoferritin bind -7%.
Screening O=C(Cn1nc(CNc2ccc(Br)cc2)[n+]2c1CCCCC2)c1ccc([N+](=O)[O-])cc1 returned HTT ATP protect -3%[10 µM], PINK1 modulator 40µM*, HTT aggregate 24%[9.22 µM], PTAP TSG101 blk 0%, Epigenetic derep -2% and Apoferritin bind -10%.
COc1ccc(N2C(=O)c3ccccc3NC2c2ccc(OC)c(CSc3ccccn3)c2)cc1 (centres undefined) was read as HTT ATP protect -52%, PINK1 modulator 10µM*, HTT aggregate -5%, PTAP TSG101 blk -8%, Epigenetic derep 1% and Apoferritin bind 13%.
For C=CCN1C(=O)N/C(=C/c2ccc(N3CCOCC3)o2)C1=O the results were HTT aggregate 5µM*, Epigenetic derep 1% and Apoferritin bind -7%.
COc1ccc(C(=O)Nc2ccc3nc(N4CCC(C)CC4)cc(C)c3c2)cc1 was read as PINK1 modulator 2%, Epigenetic derep inconclusive and Apoferritin bind 8%.
Cc1cccc(/N=C/c2sc3ccccc3c2O)n1 was read as HTT ATP protect 5%[10 µM], PINK1 modulator 45µM*, HTT aggregate 1%[9.22 µM], PTAP TSG101 blk -5%, Epigenetic derep 4% and Apoferritin bind -12%.
Screening COc1cc(C(=O)N(Cc2cc3ccc(C)cc3nc2N(C)C)C2CC2)cc(OC)c1OC returned PINK1 modulator -1%.
